Screening results deposited in PubChem BioAssay by The Scripps Research Institute Molecular Screening Center.
Compounds with a hit are over-represented: about 3.1% of the library has one in this group of screens.
Rin1-Abl PPI inh = blocks binding of human Rin1 to Abl; P00519+Q13671; TR-FRET Rin1/Abl binding, biochemical; inhibition, % at 7.35 µM; hit rate 0.4% among 360,000; in the data active means inhibition above about 5%, passing the limit was not always enough
Target sequence (P00519 whole entry, looked up): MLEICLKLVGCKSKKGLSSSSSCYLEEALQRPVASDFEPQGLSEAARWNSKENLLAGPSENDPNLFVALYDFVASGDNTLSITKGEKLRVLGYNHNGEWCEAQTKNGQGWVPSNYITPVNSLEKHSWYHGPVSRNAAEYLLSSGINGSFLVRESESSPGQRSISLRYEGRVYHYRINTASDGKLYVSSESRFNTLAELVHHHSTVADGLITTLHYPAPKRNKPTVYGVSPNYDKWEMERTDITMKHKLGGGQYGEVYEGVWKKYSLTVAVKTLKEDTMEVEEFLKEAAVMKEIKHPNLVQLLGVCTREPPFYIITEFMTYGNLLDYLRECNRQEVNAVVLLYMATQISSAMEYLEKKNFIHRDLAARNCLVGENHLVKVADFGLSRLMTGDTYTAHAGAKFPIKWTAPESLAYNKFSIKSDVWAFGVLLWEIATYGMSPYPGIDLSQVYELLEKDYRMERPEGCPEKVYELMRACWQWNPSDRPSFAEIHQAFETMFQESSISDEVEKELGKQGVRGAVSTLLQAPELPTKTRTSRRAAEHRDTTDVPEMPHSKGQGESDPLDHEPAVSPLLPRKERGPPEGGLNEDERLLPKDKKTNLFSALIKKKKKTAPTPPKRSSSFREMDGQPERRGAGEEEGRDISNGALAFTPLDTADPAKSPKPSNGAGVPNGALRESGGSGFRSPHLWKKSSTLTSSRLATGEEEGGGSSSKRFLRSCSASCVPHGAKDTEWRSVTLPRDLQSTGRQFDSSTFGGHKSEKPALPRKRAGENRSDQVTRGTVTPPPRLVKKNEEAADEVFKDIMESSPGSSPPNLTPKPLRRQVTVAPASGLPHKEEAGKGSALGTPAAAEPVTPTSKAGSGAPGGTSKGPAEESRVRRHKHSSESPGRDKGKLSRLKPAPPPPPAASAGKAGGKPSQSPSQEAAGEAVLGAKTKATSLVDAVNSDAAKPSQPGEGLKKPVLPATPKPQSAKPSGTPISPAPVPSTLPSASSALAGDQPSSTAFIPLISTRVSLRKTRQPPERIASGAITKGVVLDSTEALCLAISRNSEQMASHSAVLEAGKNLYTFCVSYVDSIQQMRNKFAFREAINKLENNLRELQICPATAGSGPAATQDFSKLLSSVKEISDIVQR
Target sequence (Q13671 whole entry, looked up): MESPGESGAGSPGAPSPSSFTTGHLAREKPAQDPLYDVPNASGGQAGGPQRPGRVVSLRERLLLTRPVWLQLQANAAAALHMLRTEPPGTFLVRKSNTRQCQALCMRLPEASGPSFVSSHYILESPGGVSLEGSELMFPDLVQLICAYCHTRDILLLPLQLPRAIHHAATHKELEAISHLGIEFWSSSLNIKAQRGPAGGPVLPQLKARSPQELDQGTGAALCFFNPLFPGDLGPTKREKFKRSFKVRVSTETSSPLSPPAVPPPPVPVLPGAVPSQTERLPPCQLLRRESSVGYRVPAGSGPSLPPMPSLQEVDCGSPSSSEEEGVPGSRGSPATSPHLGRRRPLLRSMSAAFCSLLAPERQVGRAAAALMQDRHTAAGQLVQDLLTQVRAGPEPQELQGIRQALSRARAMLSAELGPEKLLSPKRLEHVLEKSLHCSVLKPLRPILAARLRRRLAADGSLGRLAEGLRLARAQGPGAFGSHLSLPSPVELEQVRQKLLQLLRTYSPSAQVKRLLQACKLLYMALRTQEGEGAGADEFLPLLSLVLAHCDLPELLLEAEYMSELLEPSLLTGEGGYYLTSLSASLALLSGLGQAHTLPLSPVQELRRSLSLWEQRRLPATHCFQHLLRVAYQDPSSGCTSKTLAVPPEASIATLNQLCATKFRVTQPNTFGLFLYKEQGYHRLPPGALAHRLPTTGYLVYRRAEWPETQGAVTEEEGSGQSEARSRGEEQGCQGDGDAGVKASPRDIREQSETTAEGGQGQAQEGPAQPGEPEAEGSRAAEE
PAFAH2 FP inh = PAFAH2 (human) inhibition | inhibition, % at 3.39 µM | recombinant PAFAH2, FP-rhodamine activity probe, fluorescence polarization | Q99487 | AID 492956 | hit rate 0.99% among 340,000;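 active means inhibition above the mean over all tested compounds plus 3 SD, cut at about 30% in these data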;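 further: inhibitors block probe labeling of enzyme so polarization drops; 0% = enzyme with DMSO and 100% = wells lacking PAFAH2 protein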
PAFAH1B2 inh = inhibitors of human PAFAH1B2. recombinant PAFAH1B2, FP-rhodamine activity probe, fluorescence polarization. inhibition, % at 3.39 µM. hit rate 1.2% among 340,000;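 active means inhibition above the mean of all tested compounds plus 3 SD, cut at about 24% in these data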;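 further: 0% = enzyme with DMSO and 100% = wells lacking PAFAH1B2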
PAFAH1B3 inh = blocks human PAF acetylhydrolase 1B catalytic subunit 3. Q15102. recombinant PAFAH1B3, FP-rhodamine probe, fluorescence polarization. inhibition, % at 3.39 µM. hit rate 0.28% among 340,000;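 active means inhibition above the screen-wide average of all tested compounds plus 3 SD, cut at about 25% in these data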;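 further: 0% = enzyme with DMSO only and 100% = wells lacking PAFAH1B3 protein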
pPAFAH FP inh = pPAFAH (human) enzyme inhibition; Q13093; recombinant pPAFAH, FP-rhodamine probe fluorescence polarization; inhibition, % at 3.39 µM; hit rate 1.5% among 330,000; AID 463082;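 active means inhibition above the mean inhibition across the screen plus 3 SD, cut at about 25% in these data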;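 further: inhibitors block binding of the rhodamine activity-based probe so polarization drops; 0% = enzyme with DMSO and 100% = wells lacking pPAFAH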
eLon inh = E. coli protease La inhibition | P0A9M0 | inhibition, % at 7.94 µM | purified E. coli Lon protease, fluorescence polarization | hit rate 0.42% among 360,000; in the data active means inhibition above about 13%, passing the limit was not always enough;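 further: 0% = enzyme with probe and DMSO and 100% = no enzyme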
E coli Lon conf = E. coli Lon inhibition confirmation; shares compounds with eLon inh; hit rate 31% among 1,400; purified E. coli Lon, fluorescence polarization; AID 602230; inhibition, % at 7.94 µM; in the data active means inhibition above about 16%;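 further: 0% = enzyme with probe and DMSO and 100% = no enzyme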
The depositor's hits bear a star; / = no result shown; + = active, no number.

SMILES | Rin1-Abl PPI inh | PAFAH2 FP inh | PAFAH1B2 inh | PAFAH1B3 inh | pPAFAH FP inh | eLon inh | E coli Lon conf
Cc1ccc(OCc2occc2C(=O)O)cc1 | -5 | 7 | -4 | 5 | / | 3 | /
N#Cc1ccsc1NC(=O)CSc1nncs1 | 0 | 13 | 3 | 13 | 11 | 28* | 31*
CC(C)(C)N(Cc1ccccc1)C(=O)CSc1nc2ccccc2c(=O)[nH]1 | -2 | -9 | 9 | 3 | 0 | 0 | /
CCCCOc1ccc(C(=O)N2CCN(c3ncccn3)CC2)cc1 | 0 | 0 | -1 | -3 | 4 | 0 | /
CCc1nc2c(OCCn3cccc3)cccn2c1N(C=O)Cc1ccccc1 | 1 | / | / | / | / | -8 | /
Cc1ccc(OCC(=O)Nc2cccc(S(=O)(=O)N3CCCCCC3)c2)cc1C | 0 | -11 | -7 | -12 | -5 | 14 | /
COC(=O)c1ccc(=O)n(Cc2ccc3c(c2)OCO3)c1 | 4 | 0 | 0 | 1 | 2 | 21* | -7
CN1C(=O)CC(Nc2cccc3cccc(N)c23)C1=O (configuration not stated) | -3 | 3 | 4 | 7 | 18 | 21* | 8
Brc1cc2c(cc1-c1nc3ccccc3s1)OCO2 | -2 | 0 | 3 | 6 | 2 | -8 | /
COc1ccc(CNC(=O)CN2C(=O)NC3(CCCCCCC3)C2=O)cc1 | 2 | -3 | 3 | 5 | -1 | -7 | /
Cc1ccccc1NC(=O)C(C)OC(=O)CCC(=O)c1ccccc1 (configuration not stated) | -8 | / | / | / | / | -4 | /
Cc1cccc(C(=O)OCC(=O)NN2C(=O)NC3(CCCCC3)C2=O)c1 | 0 | 29 | 0 | 2 | 24 | -7 | /
Cc1ccc(C2=NN(C(=O)CCCC(=O)O)C(c3ccco3)C2)cc1 (configuration not stated) | -2 | -1 | 4 | 6 | -1 | 19* | -4
CCOC(=O)CNc1ccc2c(c1)OCO2 | 0 | 6 | 1 | 10 | 8 | 65* | -4
Nc1ncnc2c1ncn2[C@@H]1O[C@H](C(=O)N[C@H]2c3ccccc3C[C@H]2OC=O)[C@@H](O)[C@H]1O | 1 | / | / | / | / | 0 | /
COc1ccc2nc3n(c(=O)c2c1)-c1ncccc1C(=O)NC3Cc1ccccc1 (configuration not stated) | 2 | / | / | / | / | 0 | /
C[C@H](NC(=O)[C@@H]1CSC2c3ccccc3C(=O)N21)C(=O)NCCc1ccc(F)cc1 (some centres not stated) | 1 | -4 | 5 | 3 | 5 | 23* | -3
O=C(N/N=C/c1sc(=O)[nH]c1-[n+]1ccc2ccccc2c1)c1ccccc1[O-] | -3 | 19 | 3 | 17 | 14 | 134* | 48*
Cc1cc(C(=O)NCc2cccs2)ccc1[N+](=O)[O-] | -1 | 2 | 5 | -4 | 5 | -2 | /
CCOC(=O)C1CCCN(C(=O)c2ccc(S(=O)(=O)Nc3ccccc3OC)cc2)C1 (configuration not stated) | 1 | 3 | 1 | 1 | 3 | 21* | -11
O=C1C2C3c4ccccc4C(c4ccccc43)C2C(=O)N1Cc1ccco1 (configuration not stated) | 0 | -4 | 1 | 6 | 0 | 20* | 4
COC(=O)c1ccccc1NC(=S)NC(NC(=O)c1ccco1)C(Cl)(Cl)Cl (configuration not stated) | 1 | -7 | 1 | 2 | -8 | 2 | /
COc1ccc(C(=O)Nc2ccc(NC(=O)c3ccccc3)cc2)cc1S(=O)(=O)N1CCOCC1 | 0 | -7 | 0 | -3 | 5 | -3 | /
Cc1cc(NC(=O)CCC(=O)N(Cc2ccco2)C2(C(=O)NC3CCCCC3)CCCCC2)no1 | 1 | 8 | 8 | -8 | -1 | 21* | -3
CCOC(=O)N1CCN(C(=O)C(=O)c2cn(CC(=O)N3CCCCCC3)c3ccccc23)CC1 | 2 | -8 | 3 | 4 | -4 | 20* | 2
SMILES | Rin1-Abl PPI inh | PAFAH2 FP inh | PAFAH1B2 inh | PAFAH1B3 inh | pPAFAH FP inh | eLon inh | E coli Lon conf
CCOC(=O)C1=C(C(=O)OCC)N(CC2CCCCC2)CCC1=O | -1 | -2 | 6 | -1 | / | -3 | /
CCOc1ccc(N(CC)C(=O)COc2cc(=O)n(CC)c3ccccc23)cc1 | 3 | -2 | 2 | 5 | 12 | -9 | /
O=C(O)c1cccc2c1-c1ccccc1/C2=N\Nc1ccccc1 | 0 | 22 | 9 | 0 | 19 | -1 | /
Cc1cc2cc(CNC(=O)c3cccc([N+](=O)[O-])c3)ccc2[nH]1 | -2 | -5 | 0 | 8 | 1 | 24* | -10
CCCN(CC(=O)Nc1ccccc1C)C(=O)c1nn(CC)c(=O)c2ccccc12 | 2 | -4 | -7 | 9 | 2 | 0 | /
COc1cccc2c1C(=O)c1c(O)c3c(c(O)c1C2=O)CC(O)(C(C)=O)CC3OC1CC(N(C)C)C(O)C(C)O1 (configuration not stated) | -15 | 62* | 59* | 46* | / | + | +
CCN1C(=O)CCN(C2CCCC2)c2nc(Nc3ccc(C(=O)NC4CCN(C)CC4)cc3OC)ncc21 | 6 | 3 | 0 | -13 | / | 0 | /
Cc1ccc(/C=C2/SC(=O)NC2=S)o1 | -1 | 60* | 26* | 45* | / | 89* | 107*
COc1c(O)cccc1[C@@H](O)C1CCN(CCc2ccc(F)cc2)CC1 | -1 | 3 | 3 | 2 | 6 | 35* | 0
Cn1c2nc(=O)n(-c3ccccc3)c(=O)c-2nc2c1CCCC2 | 9.1* | / | / | / | / | 123* | 77*
CCCCNC(=O)c1onc(CSc2cc(C)cc(C)c2)c1C(=O)NCCCC | 1 | -5 | 0 | 3 | -4 | 8 | /
Cc1oc2c(O)c(O)ccc2c(=O)c1-c1ccc(Cl)cc1 | 2 | 23 | 5 | 22 | 30* | 16* | 13
Cc1ccc(NC(=O)COC(=O)c2nn(C)cc2Cl)cc1 | 1 | 8 | 1 | 7 | 0 | -11 | /
N#Cc1ccc(Oc2cccc3cccnc23)c([N+](=O)[O-])c1 | 0 | 5 | 5 | -1 | -1 | 101* | 13
CC1CCN(C(=O)CSc2ccc(-c3cccnc3)nn2)CC1 | 2 | 0 | 1 | 4 | -3 | -8 | /
Nn1c(SCC(=O)Nc2ccccc2C(F)(F)F)nncc1=O | -1 | -2 | 2 | 13 | 1 | -12 | /
CSCCC(C(=O)Nc1c(C)cccc1C)N(Cc1ccccc1)Cc1ccccc1 (configuration not stated) | 2 | / | / | / | / | 1 | /
O=C(Nc1cccc(Cl)c1)Nn1cnnc1 | 1 | -2 | 8 | 8 | -1 | 104* | -1
O=C(Nc1ccc(Cl)cc1)Nc1ccc(N2CCC(C(F)(F)F)CC2)nc1 | 0 | -2 | 3 | 11 | 5 | 47* | 8
